Results published in ChEMBL document CHEMBL3988442, “University of Dundee, Small-Polar-MMV Screening Library” (2021).
For some of these results: Potency and affinity values are given separately.

Key:
Parameters in all cases: scale not given: direction of the effect not stated beside the values
[1] = molecular target: Protein translocase subunit SecA (Escherichia coli (strain K12)) (UniProt P10408); assay: Assay to Identify E. coli SecA ATPase Inhibitors; assay type: functional; settings: 30 µM
[2] = molecular target: T1, Ubiquitin-activating enzyme e1, putative (Leishmania donovani (strain BPK282A1)) (UniProt E9BSI1); assay: Leishmania donovani Ubiquitin Activating Enzyme (LdE1); assay type: functional; settings: 30 µM
T1 sequence (whole entry): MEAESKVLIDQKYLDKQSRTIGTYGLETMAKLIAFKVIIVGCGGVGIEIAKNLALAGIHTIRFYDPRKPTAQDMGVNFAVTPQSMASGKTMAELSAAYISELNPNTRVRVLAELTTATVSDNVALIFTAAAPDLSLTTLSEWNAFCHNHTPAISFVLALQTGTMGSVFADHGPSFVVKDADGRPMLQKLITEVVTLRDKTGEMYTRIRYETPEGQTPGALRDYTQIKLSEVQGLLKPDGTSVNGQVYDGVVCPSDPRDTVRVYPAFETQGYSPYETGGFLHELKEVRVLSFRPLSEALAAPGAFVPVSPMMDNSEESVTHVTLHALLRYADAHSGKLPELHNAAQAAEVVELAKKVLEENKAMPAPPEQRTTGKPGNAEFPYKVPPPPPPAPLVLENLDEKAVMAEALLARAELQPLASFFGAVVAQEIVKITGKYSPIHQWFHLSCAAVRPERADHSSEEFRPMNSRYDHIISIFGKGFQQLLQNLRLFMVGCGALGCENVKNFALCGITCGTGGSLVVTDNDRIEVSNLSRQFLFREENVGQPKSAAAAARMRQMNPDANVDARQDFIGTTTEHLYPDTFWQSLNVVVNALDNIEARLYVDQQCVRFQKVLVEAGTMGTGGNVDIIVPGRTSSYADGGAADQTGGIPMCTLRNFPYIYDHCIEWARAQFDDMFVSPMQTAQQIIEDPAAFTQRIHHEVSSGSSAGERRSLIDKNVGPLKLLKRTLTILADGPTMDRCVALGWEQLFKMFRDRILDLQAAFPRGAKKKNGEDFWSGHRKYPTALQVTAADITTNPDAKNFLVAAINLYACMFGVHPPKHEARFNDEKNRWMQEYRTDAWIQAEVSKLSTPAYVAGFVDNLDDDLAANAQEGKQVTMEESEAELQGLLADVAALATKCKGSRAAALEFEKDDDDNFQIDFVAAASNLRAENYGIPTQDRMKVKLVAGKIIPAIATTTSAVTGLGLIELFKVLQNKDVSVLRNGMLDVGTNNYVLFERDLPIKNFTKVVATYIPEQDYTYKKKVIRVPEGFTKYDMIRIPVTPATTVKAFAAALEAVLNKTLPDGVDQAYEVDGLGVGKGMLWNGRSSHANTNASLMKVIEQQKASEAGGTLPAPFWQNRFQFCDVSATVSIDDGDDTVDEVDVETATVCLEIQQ

[3] = molecular target: AMP-activated protein kinase, AMPK (Homo sapiens) (UniProt P54646+O43741+P54619+Q9UGJ0+Q9Y478+Q13131+Q9UGI9); assay: AMP-dependent Kinase enzyme assay. An in vitro enzyme assay that detects ADP turnover that is directly proportional to AMPK activity. This uses naive AMPK that is activated during the assay with MK-8722; assay type: functional; settings: 30 µM
[4] = molecular target: Sialic acid-binding Ig-like lectin 9 (Homo sapiens) (UniProt Q9Y336); assay: Hs-Siglec9 ALPHAscreen SOP 20170721; settings: 10 µM
Sequence of Sialic acid-binding Ig-like lectin 9 (Homo sapiens) (Q9Y336 whole entry): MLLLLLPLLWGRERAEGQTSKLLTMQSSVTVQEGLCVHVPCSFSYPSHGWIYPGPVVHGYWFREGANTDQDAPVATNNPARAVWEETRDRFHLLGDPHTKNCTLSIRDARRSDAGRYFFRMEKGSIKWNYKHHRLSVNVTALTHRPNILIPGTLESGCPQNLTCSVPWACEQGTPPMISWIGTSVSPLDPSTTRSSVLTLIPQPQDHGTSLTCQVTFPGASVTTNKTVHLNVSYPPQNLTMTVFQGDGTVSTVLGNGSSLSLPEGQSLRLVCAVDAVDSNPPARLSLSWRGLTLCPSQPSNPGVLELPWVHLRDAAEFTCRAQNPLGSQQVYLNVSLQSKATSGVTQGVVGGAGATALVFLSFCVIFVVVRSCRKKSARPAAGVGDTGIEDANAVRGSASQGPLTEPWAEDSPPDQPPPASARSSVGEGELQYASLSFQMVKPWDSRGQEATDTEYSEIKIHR

Trypanosoma cruzi = assay: Trypanosoma cruzi phosphomannomutase and mannose-1-phosphate guanylyltransferase assay; assay type: functional; settings: 10 µM
[5] = molecular target: T2, Arginase-2, mitochondrial (Homo sapiens) (UniProt P78540); assay: in vitro enzyme assay to detect the production of urea directly proportional to the activity of Arginase II; assay type: functional; settings: 33.3 µM; note: in the data most compounds retested in dose-response had high values
T2 sequence (whole entry): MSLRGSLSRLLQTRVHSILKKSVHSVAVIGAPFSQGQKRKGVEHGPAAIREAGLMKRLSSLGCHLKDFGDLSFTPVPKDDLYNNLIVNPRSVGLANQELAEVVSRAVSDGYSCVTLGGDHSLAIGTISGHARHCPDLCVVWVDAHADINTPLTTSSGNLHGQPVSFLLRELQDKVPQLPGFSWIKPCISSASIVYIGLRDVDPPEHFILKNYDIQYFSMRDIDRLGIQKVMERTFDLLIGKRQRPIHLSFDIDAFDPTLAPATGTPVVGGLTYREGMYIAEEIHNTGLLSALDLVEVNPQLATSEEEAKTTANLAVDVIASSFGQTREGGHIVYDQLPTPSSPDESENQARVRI

[6] = molecular target: T3, Proteasome subunit beta (Trypanosoma cruzi) (UniProt O96673); assay: Trypanosoma cruzi proteasome chymotrypsin-like activity (TcProtChymo) assay.; note: in the data most compounds retested in dose-response had high values; assay type: functional; settings: 9.37 µM
T3 sequence (whole entry): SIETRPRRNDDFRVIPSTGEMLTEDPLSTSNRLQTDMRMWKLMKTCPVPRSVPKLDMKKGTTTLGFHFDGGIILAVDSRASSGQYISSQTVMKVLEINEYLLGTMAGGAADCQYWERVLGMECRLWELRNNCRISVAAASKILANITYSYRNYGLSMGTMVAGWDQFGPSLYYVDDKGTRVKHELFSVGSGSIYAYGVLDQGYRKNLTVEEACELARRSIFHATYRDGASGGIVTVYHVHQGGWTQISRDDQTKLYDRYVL

Homo sapiens = organism: Homo sapiens; assay: To identify inhibition of the IFN signalling (Jak-Stat) pathway via expression of an eGFP reporter gene under the control of an IFN-stimulated response element (ISRE) containing MxA promoter.; assay type: functional; settings: 30 µM
[7] = molecular target: T4, Tyrosyl-tRNA synthetase, putative (Trypanosoma cruzi (strain CL Brener)) (UniProt Q4DSP6); assay: Trypanosoma cruzi tyrosyl tRNA synthetase (TcYRS) _High Tyrosine SOP; assay type: functional; settings: 30 µM; note: in the data most compounds retested in dose-response had high values
T4 sequence (whole entry): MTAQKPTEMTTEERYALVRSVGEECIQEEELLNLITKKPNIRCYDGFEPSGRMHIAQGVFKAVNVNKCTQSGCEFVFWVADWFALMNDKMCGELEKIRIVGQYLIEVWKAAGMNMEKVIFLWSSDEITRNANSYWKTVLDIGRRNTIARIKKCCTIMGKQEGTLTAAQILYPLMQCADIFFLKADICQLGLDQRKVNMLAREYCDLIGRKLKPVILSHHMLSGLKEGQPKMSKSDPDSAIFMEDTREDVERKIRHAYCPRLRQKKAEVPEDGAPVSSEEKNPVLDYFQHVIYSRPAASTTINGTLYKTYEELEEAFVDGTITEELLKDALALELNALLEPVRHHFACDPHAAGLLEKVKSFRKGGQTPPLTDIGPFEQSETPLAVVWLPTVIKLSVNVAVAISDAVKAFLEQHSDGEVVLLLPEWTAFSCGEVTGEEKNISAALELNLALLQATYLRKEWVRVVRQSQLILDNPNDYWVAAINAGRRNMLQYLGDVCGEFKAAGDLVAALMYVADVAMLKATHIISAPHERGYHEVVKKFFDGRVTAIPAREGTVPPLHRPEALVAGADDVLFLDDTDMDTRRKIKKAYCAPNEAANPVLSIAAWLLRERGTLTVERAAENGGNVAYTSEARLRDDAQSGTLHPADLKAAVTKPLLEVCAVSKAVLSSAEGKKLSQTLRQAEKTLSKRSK

[8] = molecular target: T4, Tyrosyl-tRNA synthetase, putative (Trypanosoma cruzi (strain CL Brener)); assay: Trypanosoma cruzi tyrosyl tRNA synthetase (TcYRS) SOP; assay type: functional; settings: 30 µM
[9] = molecular target: Chromo domain-containing protein 1 (Saccharomyces cerevisiae (strain ATCC 204508 / S288c) (Baker's yeast)) (UniProt P32657); assay: ScCHD-1 Enzyme Inhibition Assay; assay type: functional; settings: 30 µM; note: in the data most compounds retested in dose-response had high values
Sequence of Chromo domain-containing protein 1 (Saccharomyces cerevisiae (strain ATCC 204508 / S288c) (Baker's yeast)) (P32657 whole entry, the tested form may be a part): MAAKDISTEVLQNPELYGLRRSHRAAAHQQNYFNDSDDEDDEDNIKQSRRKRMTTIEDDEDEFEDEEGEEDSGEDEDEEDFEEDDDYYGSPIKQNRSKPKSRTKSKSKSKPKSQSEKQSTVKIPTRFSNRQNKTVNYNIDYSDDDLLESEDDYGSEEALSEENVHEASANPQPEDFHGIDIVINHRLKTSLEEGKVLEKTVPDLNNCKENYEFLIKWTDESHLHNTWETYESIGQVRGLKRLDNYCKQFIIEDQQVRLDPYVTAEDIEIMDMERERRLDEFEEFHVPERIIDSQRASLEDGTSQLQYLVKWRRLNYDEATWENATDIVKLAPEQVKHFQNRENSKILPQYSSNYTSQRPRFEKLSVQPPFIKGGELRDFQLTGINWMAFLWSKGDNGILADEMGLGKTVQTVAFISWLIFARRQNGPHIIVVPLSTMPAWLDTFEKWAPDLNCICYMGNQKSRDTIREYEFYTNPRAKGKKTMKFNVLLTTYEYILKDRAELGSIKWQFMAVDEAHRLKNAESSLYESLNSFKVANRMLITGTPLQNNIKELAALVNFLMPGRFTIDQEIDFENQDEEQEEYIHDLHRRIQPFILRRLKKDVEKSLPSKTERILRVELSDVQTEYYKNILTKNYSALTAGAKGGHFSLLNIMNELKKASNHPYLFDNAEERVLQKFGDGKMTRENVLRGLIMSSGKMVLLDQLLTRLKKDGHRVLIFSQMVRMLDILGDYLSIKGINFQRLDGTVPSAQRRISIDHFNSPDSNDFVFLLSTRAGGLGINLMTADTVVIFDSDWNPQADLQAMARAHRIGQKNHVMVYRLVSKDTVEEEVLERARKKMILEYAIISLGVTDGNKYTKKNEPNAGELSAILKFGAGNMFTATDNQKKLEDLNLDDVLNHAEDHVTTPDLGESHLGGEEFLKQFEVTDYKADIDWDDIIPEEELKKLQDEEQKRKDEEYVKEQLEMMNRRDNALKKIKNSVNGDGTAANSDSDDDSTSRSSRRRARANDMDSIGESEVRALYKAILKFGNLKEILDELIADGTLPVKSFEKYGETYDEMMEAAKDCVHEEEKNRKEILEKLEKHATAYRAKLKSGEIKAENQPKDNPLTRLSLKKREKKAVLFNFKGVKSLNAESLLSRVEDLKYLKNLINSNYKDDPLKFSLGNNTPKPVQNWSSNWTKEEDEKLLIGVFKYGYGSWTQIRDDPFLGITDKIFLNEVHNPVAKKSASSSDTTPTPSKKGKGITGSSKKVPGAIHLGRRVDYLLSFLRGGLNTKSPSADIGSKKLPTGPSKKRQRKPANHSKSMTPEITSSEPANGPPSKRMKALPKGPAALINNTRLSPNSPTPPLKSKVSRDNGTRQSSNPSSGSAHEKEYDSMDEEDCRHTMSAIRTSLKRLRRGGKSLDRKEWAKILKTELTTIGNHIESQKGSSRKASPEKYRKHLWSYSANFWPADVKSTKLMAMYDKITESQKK

Sequence of Protein translocase subunit SecA (Escherichia coli (strain K12)) (P10408 whole entry): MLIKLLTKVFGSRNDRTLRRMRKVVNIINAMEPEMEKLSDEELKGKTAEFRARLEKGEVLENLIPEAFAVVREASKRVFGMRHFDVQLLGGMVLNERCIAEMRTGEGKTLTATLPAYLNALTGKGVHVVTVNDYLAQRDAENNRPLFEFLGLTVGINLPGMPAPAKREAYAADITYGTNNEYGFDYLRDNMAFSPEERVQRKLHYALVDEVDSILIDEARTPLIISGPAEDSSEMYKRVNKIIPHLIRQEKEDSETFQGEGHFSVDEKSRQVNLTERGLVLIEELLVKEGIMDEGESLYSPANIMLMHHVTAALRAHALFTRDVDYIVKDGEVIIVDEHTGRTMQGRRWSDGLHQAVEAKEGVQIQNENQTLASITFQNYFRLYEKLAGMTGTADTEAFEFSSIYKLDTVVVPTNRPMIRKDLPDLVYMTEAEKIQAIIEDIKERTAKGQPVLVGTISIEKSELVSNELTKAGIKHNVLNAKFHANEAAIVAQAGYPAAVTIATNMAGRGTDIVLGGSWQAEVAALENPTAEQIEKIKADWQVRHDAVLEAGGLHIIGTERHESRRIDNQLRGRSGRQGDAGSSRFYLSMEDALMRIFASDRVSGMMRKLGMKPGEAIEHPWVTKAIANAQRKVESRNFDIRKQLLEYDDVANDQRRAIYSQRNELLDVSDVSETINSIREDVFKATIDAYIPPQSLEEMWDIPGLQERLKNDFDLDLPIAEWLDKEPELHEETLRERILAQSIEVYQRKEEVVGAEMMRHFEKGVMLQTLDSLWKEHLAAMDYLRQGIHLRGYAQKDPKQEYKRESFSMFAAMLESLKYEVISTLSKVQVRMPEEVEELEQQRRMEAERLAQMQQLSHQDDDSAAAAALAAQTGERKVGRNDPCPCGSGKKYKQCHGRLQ

Compound	Percent Effect [1] [%]	Percent Effect [2] [%]	Percent Effect [3] [%]	Percent Effect [4] [%]	Percent Effect (Trypanosoma cruzi) [%]	Percent Effect [5] [%]	Percent Effect [6] [%]	Percent Effect (Homo sapiens) [%]	Percent Effect [7] [%]	Percent Effect [8] [%]	Percent Effect [9] [%]
Cn1cnnc1C1CCCN(C(=O)c2n[nH]c3ccccc23)C1 (configuration not stated)	-3.18	18.2	-8.06	-14.8	5.19	-3.16	13.8	-1.86	8.57	32.9	-21.5
CN1CCC(CCNC(=O)c2ccc(N(C)S(C)(=O)=O)cc2Cl)CC1	-4.43	-10.4	-1.14	0.479	-3.44	29	6.16	-1.88	0	-3.7	2.38
COCCCn1ccnc1-c1cnc(OC)nc1	-0.0522	5.41	-3.25	0.687	-0.386	-3.33	21.6	-18.9	6.88	4.88	-3.88
Cc1ccccc1CSCCn1nc2ccccn2c1=O	-1.42	15.6	7.92	-4.64	-2.06	4	10.9	18.9	4.76	18.8	-32.9
COc1ccccc1OCCC(=O)N1CCCC1Cn1cc(C)cn1 (configuration not stated)	-4.84	13	5.75	5.19	1.86	3.16	0.0808	7.77	7.62	18.8	-6.89
O=C(Cn1cnc(NC(=O)CC2CCCC2)n1)NCc1ccccc1	-6.6	15.8	-2.47	8.52	9.96	-1.53	2.84	11.9	6.37	17.1	-12.2
CCc1noc(CN2CCN(C(=O)N(C)C)CC2)n1	-5.22	-2.53	7.62	3.9	-5.38	0.38	4.83	23.4	-5.42	-16.5	-4.89
CC(C)Sc1nnc(CCNC(=O)OC(C)(C)C)o1	1.34	4	-0.0572	0.92	-8.45	0.176	12.2	32.6	-2.12	-12.8	-10.5
O=C1CCC2(CCN(Cc3cc(F)cc(F)c3)CC2)CN1CCO	-6.11	4.17	-0.613	0.944	1.85	-24.7	9.12	-8.34	3.16	10.3	-0.52
CCNC(=O)N(C)Cc1ccc(SC)c(OC)c1	-3.35	21.6	-5.93	0.171	4.49	7.92	9.72	-1.36	7.92	3.66	92.2
CC(C)n1cnc2c1C(C(=O)NCCC#N)N(Cc1ccccc1)CC2 (configuration not stated)	-5.9	16	-5.79	0.457	4.44	-40	14	-0.451	2.08	15	-7.21
COc1c(CNCc2ccc(C(=O)N(C)C)cc2)c(C)nn1C	-4.19	1.27	7.36	-0.0396	2.97	1.07	8.23	27.1	3.12	7.59	-4.86
CCNc1cc2c(nn1)CCN(C(=O)CC1CCCCC1)C2	-8.49	12.7	0.0974	9.47	1.42	3.04	-0.0819	-11.3	16.3	8.86	-8.44
CN(C)C(=O)CC1CC2(CCN(CC3CC3)CC2)c2cc(F)ccc21 (configuration not stated)	-6.7	5.41	-8.18	-5.86	-2.44	-4.14	3.14	5.88	-5.41	-2.56	5.46
CCOCC1CN(S(=O)(=O)N(C)C)Cc2cnn(C)c21 (configuration not stated)	-2.24	5.48	-0.778	4.27	-5.16	-8.38	4.71	11.6	7.29	1.24	-2.91
CC(C)NC(=O)COc1nc(C(C)C)no1	-4.66	-2.7	-12.4	41.5	9.07	16.2	4.48	6.57	-0.529	9.76	-4.43
c1cncc(COCc2nnc3n2CCN(Cc2ccoc2)C3)c1	-1.23	18.2	3.03	9.78	5.21	-8.28	21	8.47	6.45	16.1	0.555
